# Tau FP inhib – qHTS for Inhibitors of Tau Fibril Formation, Fluorescence Polarization; 280,000 compounds, 0.39% hits; K18 P301L tau heparin fibrillization, Alexa594 FP, 6 h; Potency, µM (top dose mostly 57.7 µM), inactives show at the top dose activity, negative = inhibition, usual class: inhibitors; Microtubule-associated protein tau (Homo sapiens), P10636; also: nearly all actives have a fitted effect of over 55% in size
# Target sequence (P10636 561-689 P618L limits assumed): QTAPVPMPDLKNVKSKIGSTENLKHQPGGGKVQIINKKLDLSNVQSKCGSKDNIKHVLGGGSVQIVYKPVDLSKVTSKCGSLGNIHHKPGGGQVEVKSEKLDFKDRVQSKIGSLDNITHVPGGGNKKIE
#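 Steps: dispense K18 P301L tau (15 uM plus 0.24 uM Alexa 594 tracer, final) in pH 7 sodium acetate; add compound; add heparin (20 uM final); incubate 6 hr, 37 C; add ThT (30 uM final); after 1 hr ambient, read FP.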
# TRb SRC2 PPI – qHTS for Inhibitors of the Interaction of Thyroid Hormone Receptor and Steroid Receptor Coregulator 2 | Thyroid hormone receptor beta (Homo sapiens), P10828 | TRbeta-SRC2 peptide binding, fluorescence polarization; receptor liganded with 1 µM T3 | Potency, µM (highest dose often 106 µM), for inactives: at the highest dose activity change, negative = inhibition, most hits filed as inhibitors | 280,000 compounds, 0.065% hits | AID 1469, 2008;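 also: plate controls were bound peptide for no effect and peptide without receptor for full effect; nearly all actives have a fitted effect of over 50% in size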
# Target sequence (P10828 whole entry, looked up): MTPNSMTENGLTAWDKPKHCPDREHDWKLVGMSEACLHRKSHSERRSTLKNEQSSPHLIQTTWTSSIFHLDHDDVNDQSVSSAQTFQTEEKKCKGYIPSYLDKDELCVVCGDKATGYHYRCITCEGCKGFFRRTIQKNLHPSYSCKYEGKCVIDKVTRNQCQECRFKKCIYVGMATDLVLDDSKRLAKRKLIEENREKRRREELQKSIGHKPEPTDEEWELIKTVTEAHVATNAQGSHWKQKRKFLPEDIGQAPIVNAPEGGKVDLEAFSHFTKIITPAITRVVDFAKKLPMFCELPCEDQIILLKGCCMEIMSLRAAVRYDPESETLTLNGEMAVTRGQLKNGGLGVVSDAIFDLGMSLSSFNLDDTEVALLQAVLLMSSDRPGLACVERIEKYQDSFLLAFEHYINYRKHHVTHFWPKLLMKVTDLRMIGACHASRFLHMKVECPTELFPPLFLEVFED
#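 Read-out is fluorescence polarization (555 nm excitation, 632 nm emission) of a Texas Red SRC2 coactivator peptide; loss of signal reflects blocked binding to human TRb ligand-binding domain in the presence of 1 uM T3.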
# Tau ThT inhib – qHTS for Inhibitors of Tau Fibril Formation, Thioflavin T Binding. Microtubule-associated protein tau (Homo sapiens), P10636. recombinant tau K18 P301L, heparin-induced fibrillization, ThT fluorescence. Potency, µM (titrated, usually from 57.4 µM), for inactives: at the top dose activity, negative = inhibition, actives largely listed as inhibitors. 270,000 compounds, 2.1% hits. AID 1460, 2008; also: nearly all actives have a fitted effect of over 55% in size
#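 Fibril formation assay: tau K18 P301L at 15 uM with trace Alexa 594 label, heparin inducer 20 uM, pH 7 sodium acetate buffer, 37 C for 6 hr; endpoint ThT signal.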
# TR SRC2 fluor cs – Total Fluorescence Counterscreen for Inhibitors of the Interaction of Thyroid Hormone Receptor and Steroid Receptor Coregulator 2; AID 1479, 2009; Potency, µM (top dose mostly 106 µM), inactives show top-dose fluorescence change, negative = quenching; 280,000 compounds, 0.29% hits; TRb/SRC2 Texas Red total fluorescence interference; active = well fitted curve in either direction with a large enough effect; inconclusive = small, poorly fitted or top-dose-only effect
#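 Human TRβ ligand-binding domain (0.6 uM) and Texas Red SRC2 peptide (20 nM) in Tris buffer with 1 uM T3 and 5% DMSO were incubated with pinned compound for 5 hr at ambient temperature. Total fluorescence was computed as S + 2P (555/632 nm).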
# Tau fluor cs – Counterscreen qHTS for Inhibitors of Tau Fibril Formation, Fluorescence Polarization; tau K18 P301L Alexa594 fluorescence, heparin fibrillization; 280,000 compounds, 0.93% hits; Potency, µM (top dose mostly 57.7 µM), without a hit: at the top dose activity change, negative = decrease; also: nearly all actives have a fitted effect of over 55% in size
#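 Human tau K18 P301L (15 uM unlabeled, 0.24 uM Alexa 594-labeled) in 100 mM sodium acetate pH 7 with 20 uM heparin, 6 hr at 37 C. ThT 30 uM added, 1 hr ambient; Alexa 594 FP and total fluorescence read at 555/632 nm.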
# An asterisk follows results filed as active; ? = inconclusive; . = no result shown; [ ] = another dose, or the depositor's remark. This is a sample that favours compounds with a hit; in the whole collection about 3.1% have one here. Unless noted, calls follow the shape of the dose curve; as a rule, active = well fitted curve in the direction sought with a large enough effect; inconclusive = small, poorly fitted or top-dose-only effect, or another doubt; inactive = no such curve, though single readings can be large; an effect the other way counts as inactive or inconclusive. Unless noted, % is scaled to controls: 0 for no effect and ±100 for the full control effect; potency is read from the fitted curve at half-maximal effect.
SMILES,Tau FP inhib,TRb SRC2 PPI,Tau ThT inhib,TR SRC2 fluor cs,Tau fluor cs
COc1cc(/C=C2\SC(=O)NC2=O)ccc1Oc1ccc([N+](=O)[O-])cc1[N+](=O)[O-],-10%,-17%,14µM*,-9%,?
CC(=O)N(C1=C(Cl)C(=O)c2ccccc2C1=O)C1CCCCC1,-14%,2%,4µM*,-3%,?
CSc1nnc(C)c(/C=C/Nc2ccc(F)cc2F)n1,-3%,-2%,25µM*,-4%,-11%
Cn1c(=O)[nH]c2nnc(-c3ccc(Cl)c(Cl)c3)nc2c1=O,3%,-2%,16µM*,-2%,-18%
CCc1ccccc1NCC(=O)Nc1ccc(Cl)c(C(F)(F)F)c1,?,5%,-19%,-1%,18µM*[quencher]
O=C(ONc1ccc(N=NC(=O)c2ccccc2O)cc1)c1ccccc1,1%,0%,4.5µM*,0%,?
CCc1ccc2[nH]c(O)c(N=Nc3nc(-c4ccccc4)cs3)c2c1,10%,0%,4.5µM*,-2%,?
Cc1cc(C)n(CC(O)Cn2c3ccc(Cl)cc3c3cc(Cl)ccc32)c(=O)n1 (stereo unspecified),-5%,8%,-9%,-1%,-23%
CC(=Nc1ccc(O)cc1)c1sc2ccccc2c1O,13%,-2%,4.5µM*,0%,?
COc1ccccc1OCCNc1cc(N2CCCCC2)ccc1[N+](=O)[O-],12%,-4%,?,-5%,-22%
N#Cc1c(NC(=O)c2ccccc2Cl)n(Cc2ccccc2)c2nc3ccccc3nc12,?,?,14µM*,-14%,-29%
COc1ccc(NC(=O)Nc2cc(C)ccc2OC)cc1,9%,6%,?,0%,?
Cc1cc2c(cc1C)CSC(c1c(O)ccc3ccccc13)SC2,22µM*,-1%,?,0%,7.9µM*[quencher]
O=C1OCCN1C(=O)[C@H]1[C@H](c2ccc(Cl)cc2)C(c2cccc(Cl)c2)=NN1c1ccccc1,-12%,2%,-11%,-2%,?
CCOC(=O)/C=C/C(=O)Nc1ccccc1-c1ccccc1NC(=O)/C=C/C(=O)OCC,?,-3%,20µM*,0%,-11%
Clc1cccc(Cl)c1/C=N\Nc1nccs1,4%,10%,5%,5%,0%
Cc1ccc(C)c(N2CCN(c3nc4c(S(=O)(=O)c5ccccc5)nnn4c4ccc(Cl)cc34)CC2)c1,4%,1%,-5%,-2%,0%
CCOc1ccc(C(=O)NCCSc2c(C)[nH]c3ccccc23)cc1OCC,?,-7%,?,-2%,14µM*[quencher]
Clc1ccc(N/N=C/c2cccnc2)cc1,12%,-1%,?,-2%,16µM*[quencher]
CC/C(=N/Nc1ccccc1C)c1cnnc(SC)n1,?,4%,3.5µM*,-1%,-20%
CN(C)c1nc(N/N=C/c2c[nH]c3ccccc23)nc(N2CCOCC2)n1,15%,6%,?,1%,-17%
O=C(NCc1ccccc1Cl)C1CCN(C(=O)N2CCOc3ccccc32)CC1,-9%,-3%,0%,-11%,-6%
Cc1[nH][nH]c(=O)c1C(c1c(C)[nH][nH]c1=O)c1cn(Cc2cccc3ccccc23)c2ccccc12,?,?,10µM*,-2%,?
COc1ccc(-c2cn3cccnc3n2)cc1NC(=O)Nc1ccc(Cl)cc1,-8%,-1%,?,-2%,14µM*[quencher]
COC(=O)c1cc2sc(C)cc2n1Cc1ccc(Br)cc1F,0%,6%,?,-9%,-26%
SMILES,Tau FP inhib,TRb SRC2 PPI,Tau ThT inhib,TR SRC2 fluor cs,Tau fluor cs
Cc1oc(C)c2c(=O)ccc3c(c12)OC(N)=C(C#N)C3c1ccc(F)cc1 (stereo unspecified),?,9%,25µM*,1%,?
Cc1ccc(C(=O)Nc2ccccc2C(=O)O)cc1S(=O)(=O)N1CCCCCC1,5%,2%,-5%,9%,-5%
CCN1CCOC(=O)C1CC(=O)Nc1ccc(C)c(Cl)c1 (stereo unspecified),1%,3%,?,-2%,-6%
CCCCCCCCCCCC[N+](C)(C)[O-],.,2%[201 µM],.,-4%[201 µM],.
CSc1nncc(/C(C)=N\Nc2cccc(C)c2)n1,-8%,-23%,?,0%,-11%
CCOc1ccc(-c2nc(SCC(=O)NC3CCCC3)c(-c3ccccc3)[nH]2)cc1OC,?,-10%,?,-3%,13µM*[quencher]
N#CC1=C(N)C(C#N)(C#N)[C@H](c2ccncc2)[C@H]2CC3(CC=C12)OCCO3,0%,2%,-12%,4%,0%
CC(C)(C)C1C/C(=C/c2ccccn2)C(=O)/C(=C/c2ccccn2)C1 (stereo unspecified),?,-7%,11µM*,-1%,-25%
C=CCn1c(-c2cc(-c3ccccc3)sc2N)n[nH]c1=S,16%,-3%,?,2%,?
CCOC(=O)CC(NS(=O)(=O)c1ccc2[nH]c3c(c2c1)CCCC3)c1ccccc1Cl (stereo unspecified),20%,1%,-11%,?,?
Cc1[nH]n(-c2ncc(-c3ccc(Cl)cc3)s2)c(=O)c1C(c1ccc(Cl)cc1)C(C#N)C#N (stereo unspecified),40µM*,4%,11µM*,-22%,?
COc1ccc(C2=C(C)C(=O)N(Cc3ccc(C(=O)NCc4cccc(C)c4)cc3)S2(=O)=O)cc1,-4%,-24%,-4%,158µM*[quencher],-19%
O=C1C(c2[nH]c3ccc(S(=O)(=O)O)cc3c2O)=Nc2ccc(S(=O)(=O)O)cc21,?,-11%,8.9µM*,?,-22%
COc1cc2oc(=O)cc(-c3ccc(-c4ccc(O)cc4)cc3)c2c(OC)c1OC,?,5%,?,1%,10µM*[quencher]
Cc1ccc(C(=O)NC2(C(F)(F)F)N=C(c3ccccc3)N(C3CCCCC3)C2=O)cc1 (stereo unspecified),-11%,1%,-4%,-13%,-16%
Cc1cc2c(cc1C)CSC(c1ccc3ccccc3c1O)SC2,-2%,3%,-18%,-3%,?
CN[C@H](CC(C)C)C(=O)N[C@H]1C(=O)N[C@@H](CC(N)=O)C(=O)N[C@H]2C(=O)N[C@H]3C(=O)N[C@H](C(=O)N[C@H](C(=O)O)c4cc(O)cc(O)c4-c4cc3ccc4O)[C@H](O)c3ccc(c(Cl)c3)Oc3cc2cc(c3O[C@@H]2O[C@H](CO)[C@@H](O)[C@H](O)[C@H]2O[C@H]2C[C@](C)(N)[C@H](O)[C@H](C)O2)Oc2ccc(cc2Cl)[C@H]1O,-5%,-1%,3%,-4%,-2%
Nc1ccccc1S(=O)(=O)Nc1cccc2cccnc12,.,-6%,.,2%,.
COc1cccc2cc(C(=O)NCCc3c[nH]c4ccccc34)c(=O)oc12,6%,10%,?,-8%,?
